Compound activity: PubChem, National Center for Advancing Translational Sciences (NCATS)
Hits are enriched below; roughly 3.6% of the tested compounds scored in any of these assays.
KDM4E inh – inhibitors of human JMJD2E histone demethylase; B2RXH2; JMJD2E catalytic domain, FDH-coupled NADH fluorescence (FDH is formaldehyde dehydrogenase); Potency, µM (highest dose often 57.1 µM), without a hit: top-dose activity change, negative = inhibition, hits mostly inhibitors; hit rate 1.6% among 230,000; AID 2147; active = well fitted inhibition curve with a large enough effect, not every such curve was filed as active; inconclusive = small, poorly fitted or top-dose-only effect, or another doubt; inactive = no such curve, though single readings can be large or run the other way;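 also: 0% = wells with enzyme and -100% = buffer wells without enzyme; nearly all actives have a fitted effect of over 50% in size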
NPSR antag – neuropeptide S receptor (human) antagonism, cAMP | Q6W5P4 | CHO-NPSR cells, cAMP TR-FRET, antagonist mode | Potency, µM (doses to about 38.3 µM), inactives show at the highest dose activity change, negative = inhibition, actives largely listed as inhibitors | hit rate 1% among 220,000; also: % is scaled to controls: 0 for no effect and ±100 for the full control effect; nearly all actives have a fitted effect of over 50% in size
Target sequence (Q6W5P4 whole entry, looked up): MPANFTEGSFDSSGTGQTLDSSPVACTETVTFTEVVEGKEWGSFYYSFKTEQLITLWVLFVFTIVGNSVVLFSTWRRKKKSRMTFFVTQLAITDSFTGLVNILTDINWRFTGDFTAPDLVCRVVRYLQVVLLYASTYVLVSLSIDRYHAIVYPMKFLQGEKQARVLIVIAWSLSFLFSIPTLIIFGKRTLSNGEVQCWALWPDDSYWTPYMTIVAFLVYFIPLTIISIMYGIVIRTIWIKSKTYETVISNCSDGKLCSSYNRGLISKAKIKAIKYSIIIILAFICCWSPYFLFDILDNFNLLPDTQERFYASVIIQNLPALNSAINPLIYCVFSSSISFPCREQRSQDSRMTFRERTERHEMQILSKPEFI
Sfp PPTase inh – Sfp phosphopantetheinyl transferase inhibition. Q9F4F7. Biochemical Sfp PPTase activity, qHTS. Potency, µM, without a hit: largest response in the series, negative = inhibition, usual class: inhibitors. hit rate 3.5% among 310,000. AID 1490;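 also: the enzyme is Sfp with the accession as filed and its product quenches rhodamine fluorescence; 0% = enzyme reaction without inhibitor and -100% = no enzyme wells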
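With Hepes-Na pH 7.6 buffer containing 10 mM MgCl2, Sfp (15 nM) modified BHQ-2-YbbR (12.5 uM) using rhodamine-CoA (5 uM). Two reads 30 minutes apart at 525/598 nm yielded each well's rate.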
IMPase Li inh – membrane-permeable IMPase blocker, potentiated with lithium. CHO-M1 cells, IP1 TR-FRET (IP-One), carbachol + lithium. Potency, µM (doses to about 59.4 µM), inactives show top-dose activity, negative = IMPase inhibition, usual class: inhibitors. hit rate 0.35% among 210,000;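 also: IP1 builds up when IMPase is blocked and the TR-FRET signal falls; plate controls were basal vehicle for no effect and high inhibitor control for full effect; nearly all actives have a fitted effect of over 50% in size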
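IP1 accumulation measured by competitive TR-FRET in lysed CHO-M1 cells after 30 min compound exposure at 37C, with a small lithium addition to potentiate weak responses. Hill-equation AC50 from ratio and donor-channel data.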
Epigenetic reg – epigenetic control regulation, reporter derepression; murine LDR cells, GFP reporter derepression, 30 h; Potency, µM (top dose mostly 53.9 µM), for the others: top-dose GFP activation, most hits filed as activators; hit rate 0.2% among 280,000; AID 1865; also: % of control where 0% means no effect; nearly all actives have a fitted effect of over 60% in size
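Derepression of a silenced CMV-GFP reporter in murine LDR cells is scored by enumerating GFP-positive cells with a laser-scanning microplate cytometer after 30 hours of treatment at 37 C.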
KAT2A inh – blocks human GCN5L2 histone acetyltransferase; AID 504327; Potency, µM (top dose mostly 58.9 µM), inactives show at the highest dose activity change, negative = inhibition, hits mostly inhibitors; hit rate 0.21% among 390,000; Q92830; GCN5L2 HAT assay, ThioGlo1 CoA-SH fluorescence; also: % is scaled to controls: 0 for no effect and ±100 for the full control effect
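ThioGlo1-coupled HAT assay: 20nM GCN5L2, 70uM acetyl-CoA, 75uM H3(1-25) peptide, pH 7.5. Fluorescence read at 340/540nm at start and after 20 min at room temperature.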
* marks the source's active call; other numbers are inactive results; ? = inconclusive; . = no result given; [ ] = remark or other dose. Unless noted, calls follow the shape of the dose curve; as a rule, active = well fitted curve in the direction sought with a large enough effect; inconclusive = small, poorly fitted or top-dose-only effect, or another doubt; inactive = no such curve, though single readings can be large; an effect the other way counts as inactive or inconclusive. Potency is read from the fitted curve at half-maximal effect.

SMILES	KDM4E inh	NPSR antag	Sfp PPTase inh	IMPase Li inh	Epigenetic reg	KAT2A inh
Cc1nnsc1NC(=O)OCc1ccc(Cl)cc1Cl	-3%	1%[46.1 µM]	13%	2%[38.3 µM]	-1%	11µM*
CN[C@H](CC(C)C)C(=O)N[C@H]1C(=O)N[C@@H](CC(N)=O)C(=O)N[C@@H]2C(=O)N[C@H]3C(=O)N[C@H](C(=O)N[C@H](C(=O)O)c4cc(O)cc(O)c4-c4cc3ccc4O)[C@H](O)c3ccc(c(Cl)c3)Oc3cc2cc(c3O[C@@H]2O[C@H](CO)[C@@H](O)[C@H](O)[C@@H]2O[C@H]2C[C@](C)(N)[C@H](O)[C@H](C)O2)Oc2ccc(cc2Cl)[C@H]1O	.	.	.	.	.	1%
Cc1ccc(C(C)CCN2CCC(n3nccc3NC(=O)c3ccccc3)CC2)o1 (stereo unspecified)	.	.	-23%	.	.	-12%
Cc1cccc(N2CCN(c3ccc(C(=O)O)cc3NC(=O)c3cccc(Cl)c3)CC2C)c1 (stereo unspecified)	.	.	.	.	-4%	-9%
CC1(C)SC2[C@@H](N=CN3CCCCCC3)C(=O)N2[C@H]1C(=O)O (stereo partly specified)	.	.	-11%	.	.	35%
CN(C)CCCCNC(=O)c1ccc(-n2c(=O)c(=O)[nH]c3ccccc32)cc1	.	.	.	.	-5%	.
CNc1ccc(Br)cc(C(=O)/C=C/c2cc(OC)ccc2OC)c1=O	?	-33%	-7%	23%	?	?
C=CCSc1nc2c(c(=O)[nH]c(=O)n2C)n1CC	-10%	1%[46.1 µM]	14µM*	4%[38.3 µM]	-2%	-12%
Clc1nnc(N/N=C/c2ccccc2)c2ccccc12	-1%	-21%[46.1 µM]	-20%	19%[38.3 µM]	0%	-6%[0.501 µM]
O=C(/C=C/c1cccnc1)c1cc(F)ccc1O	2%	16%	-29%	.	-1%	-3%
CCn1c(NN)nc2sc3c(c2c1=O)CCC3	?	?	56µM*	0%[38.3 µM]	-4%	-6%
COc1ccc(NC(=S)Nn2cnnc2)c(OC)c1	.	.	18µM*	.	.	-3%
Cc1ccc(NC(=O)Cn2c(=O)n(CCCCCC(=O)NCc3ccc(F)cc3)c(=O)c3sccc32)cc1C	.	.	.	.	5%	-3%
Cc1cc(NC(=O)CCc2ccc(-c3ccccc3)o2)no1	.	.	-28%	.	.	-4%
COc1cc(N2CCCC2)c(OC)cc1/C=C(/C#N)c1ccc(Br)cc1	-10%	?	-11%	34%[38.3 µM]	3.2µM*	-4%
C=CCc1cc(OC)ccc1OCCN1CC(C)OC(C)C1 (stereo unspecified)	.	.	56µM*	.	.	-1%
Clc1cccc2sc(N3CCCCC3)nc12	3%	5%[46.1 µM]	-24%	24%[38.3 µM]	0%	-1%
Cc1ccc(C)c(NC(=O)CSc2nc(-c3ccccc3)c(C#N)c(=O)[nH]2)c1	.	.	.	.	-2%	-5%
CN(Cc1ccccc1)C(=S)NC(=O)c1ccc(-c2ccccc2)cc1	11%	-9%[46.1 µM]	14%	10µM*	0%	55%
CCn1c(SCC(=O)NCc2ccc3c(c2)OCO3)nnc1-c1ccncc1	?	2%	7%	-1%	-5%	-2%
CNc1cccccc1=S	25µM*	?	2%	29%[38.3 µM]	3%	?
CN(C)c1nc(Nc2ccc(F)cc2)nc(Oc2ccc(F)cc2)n1	.	.	0%	.	.	-1%
CC(=O)Nc1ccc(SCCN2CCN(CC(C)C)CCC2=O)cc1	.	.	45µM*	.	.	.
CC(=O)C1=C(C)Nc2cc(C(F)(F)F)ccc2S1	-21%	9%[46.1 µM]	56µM*	-3%[38.3 µM]	0%	-2%
